Most compounds without a hit are left out; they make up all but 7.9% or so of the library.
HT1080 IDH1KD tx: HT-1080 IDH1 knockdown cell toxicity (counter line). HT-1080 IDH1 knockdown viability, ATP luminescence, 48 h. 2% of 360,000 active. Potency, µM (doses to about 46.1 µM), most hits filed as cytotoxic
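IDH1KD HT-1080 cells, 750/well, RPMI + 5% FBS; compound pinned after 2 h settling; 48 h, 37 °C; CellTiter-Glo luminescence; % activity normalised to DMSO and no-cell wells; curves fitted, classed by r2 and efficacy.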
SW480 rereplic: DNA re-replication induction in SW480 cells; SW480 DNA re-replication, Hoechst DNA content imaging, 48 h; Potency, µM (series often up to 46.1 µM), most hits filed as activators; 1.8% of 340,000 active; AID 624297; further: nearly all actives have a fitted effect of over 55% in size
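Image-based read-out: total Hoechst fluorescence of nuclei (405 nm excitation, 500-530 nm emission), with hits raising the fraction of high-intensity nuclei. SW480 colon cells incubated 48 hr with compounds at 37 C.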
KB-V1 MDR tox: kills drug-selected multidrug resistant KB-V1 cells. Potency, µM (top dose mostly 46.1 µM), usual class: cytotoxic. KB-V1 MDR cells viability, CellTiter-Glo, 72 h. 3.4% of 400,000 active; further: nearly all actives have a fitted effect of over 60% in size
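Compound-treated KB-V1 multidrug-resistant cells, 72 h, 37 degrees C; viability by CellTiter-Glo. Fitted qHTS curves give the values.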
KB-3-1 cytotox: kills parental KB-3-1 adenocarcinoma cells; AID 1347075; KB-3-1 viability, CellTiter-Glo ATP luminescence, 72 h; Potency, µM (series often up to 46.1 µM), hits mostly cytotoxic; 1.4% of 400,000 active; further: nearly all actives have a fitted effect of over 60% in size
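Multi-concentration cytotoxicity screen in KB-3-1 cells grown in DMEM lacking phenol red with 10% FBS. After 72 h at 37 °C with compound, ATP-dependent luminescence was recorded.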
HT1080NT lethal: kills 2HG-producing HT-1080-NT fibrosarcoma cells; HT-1080-NT fibrosarcoma viability, CellTiter-Glo ATP luminescence, 48 h; Potency, µM (top dose mostly 46.1 µM), actives largely listed as cytotoxic; 1.6% of 360,000 active; AID 686970;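 further: NT is the 2HG producing partner of a matched IDH1 knockdown line; nearly all actives have a fitted effect of over 55% in size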
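Luminescent CellTiter-Glo readout after 48 hours of compound exposure at 37 degrees C defined viability of HT-1080-NT cells. Activity was normalized to DMSO wells and cell-free media wells; concentration-response curves were fitted and assigned curve classes.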
MCF10A rerep: induces DNA re-replication in MCF 10a normal breast cells; Potency, µM (titrated, usually from 46.1 µM), hits mostly activators; MCF 10A DNA re-replication, Hoechst nuclear intensity, 48 h; 2.9% of 350,000 active; further: nearly all actives have a fitted effect of over 50% in size
Each line names hits and unclear results; the compound was inactive in the other large screens. The call rests on the fitted dose curve; in most records, active means well fitted curve in the direction sought with a large enough effect; inconclusive means small, poorly fitted or top-dose-only effect, or another doubt; inactive means no such curve, though single readings can be large; an effect the other way counts as inactive or inconclusive.

O=C1c2ccccc2C(=O)N1CCc1csc(-c2ccccc2)n1	KB-V1 MDR tox 16µM, KB-3-1 cytotox inconclusive, MCF10A rerep inconclusive
CN(C1CCCCC1)S(=O)(=O)c1ccc(SCC(=O)NC(C)(C)C)nc1	KB-V1 MDR tox inconclusive
COCOCCn1cc(CN2CCS(=O)(=O)N(Cc3ccc(-c4cccc(N(C)C)c4)cc3)C(C(C)C)C2=O)nn1 (stereo not given)	none (no result: SW480 rereplic, MCF10A rerep)
CCOC(=O)[C@]12CCC=C1N(Cc1cccc3ccccc13)C(=O)[C@H](CC(=O)NCc1ccc(C)o1)C2	HT1080 IDH1KD tx inconclusive, KB-V1 MDR tox 12µM, HT1080NT lethal inconclusive (no result: SW480 rereplic, MCF10A rerep)
O=C(/C=C/c1ccc([N+](=O)[O-])cc1)c1ccccc(=O)c1O	HT1080 IDH1KD tx 5.8µM, SW480 rereplic 5.8µM, KB-V1 MDR tox 1.03µM, KB-3-1 cytotox inconclusive, HT1080NT lethal 6.51µM, MCF10A rerep 2.91µM
O=C(Nc1ccccc1C(=O)N1CCOCC1)c1cccc(S(=O)(=O)N2CCCC2)c1	KB-V1 MDR tox 9.2µM
CCCNC(=O)C1CCN(C(=O)N2CC(C)Oc3ccccc32)CC1 (stereo not given)	none (no result: HT1080 IDH1KD tx, SW480 rereplic, HT1080NT lethal, MCF10A rerep)
CCOc1ccc(/C=C2\SC(=S)NC2=O)cc1OC	none
COc1ccc(C2c3[nH]c4ccc(OC)cc4c3CCN2C(=O)Nc2ccccc2)cc1 (stereo not given)	KB-V1 MDR tox inconclusive, KB-3-1 cytotox 10µM (no result: HT1080 IDH1KD tx, SW480 rereplic, HT1080NT lethal, MCF10A rerep)
CCn1c(=O)c(C(=O)Nc2ncccc2C)c(O)c2ccccc21	KB-V1 MDR tox 4.6µM, KB-3-1 cytotox inconclusive
CCN(CC)c1ccc(NC(=O)c2ccccc2Br)cc1S(=O)(=O)Nc1ccccc1OC	KB-V1 MDR tox inconclusive
CC(C)(C)c1ccc(C(=O)NC(Cc2c[nH]c3ccccc23)C(=O)OCC(=O)c2ccc(Br)cc2)cc1 (stereo not given)	none (no result: HT1080 IDH1KD tx, SW480 rereplic, HT1080NT lethal, MCF10A rerep)
Cc1cc(C)c2nc(Cl)c(CN(Cc3ccco3)C(=O)Nc3ccccc3C)cc2c1	HT1080 IDH1KD tx 5.62µM, SW480 rereplic inconclusive, HT1080NT lethal 5.01µM, MCF10A rerep inconclusive
Cc1ccc(CN2CCN(C(=O)CCC(=O)Nc3nnc(C(C)C)s3)CC2)c(C)c1	KB-V1 MDR tox inconclusive
S=C(NCc1ccc(Cl)cc1)NCc1ccccn1	none
CCCCCN1C(C(=O)c2ccccc2)=C(NC(=O)c2ccccc2Cl)c2ccccc2S1(=O)=O	KB-3-1 cytotox inconclusive (no result: HT1080 IDH1KD tx, SW480 rereplic, HT1080NT lethal, MCF10A rerep)
CCN(CC)C(=O)CSc1nnc2nnc3cc(C)ccc3n12	KB-V1 MDR tox 20.6µM
CCCCNc1c(-c2ccc(SC3CCCCC3)c(OC)c2)nc2ccc(Cl)cn12	MCF10A rerep inconclusive
O=C(COc1ccc([N+](=O)[O-])cc1)NCc1cccnc1	none
CCOc1ccc(-c2noc(CCC(=O)NC)n2)cc1OCC	none
O=C(NCCOc1ccccc1)c1ccc2n[nH]nc2c1	SW480 rereplic 4.6µM, KB-V1 MDR tox inconclusive
Cc1ccc(CN2CCN(/N=C/c3sccc3C)CC2)c(C)c1	KB-V1 MDR tox 14.6µM
O=C1C2C3C=CC(CNS(=O)(=O)c4ccccc4)(O3)C2C(=O)N1c1ccc(Cl)cc1 (stereo not given)	SW480 rereplic 12µM, KB-V1 MDR tox inconclusive, MCF10A rerep inconclusive
CCOc1cc(/C=C/C(=O)c2ccc3c(c2)OCCO3)ccc1OCC(=O)N(C)C	HT1080 IDH1KD tx 18.4µM, SW480 rereplic inconclusive, KB-V1 MDR tox 16.4µM, KB-3-1 cytotox inconclusive, HT1080NT lethal inconclusive, MCF10A rerep inconclusive
COc1ccc(-c2cc3nc(-c4ccccc4)cc(N4CCN(C(C)=O)CC4)n3n2)cc1	HT1080 IDH1KD tx 16.4µM, HT1080NT lethal inconclusive (no result: SW480 rereplic, MCF10A rerep)
Cn1cc(SCC(=O)N2CCCc3ccccc32)c2ccccc21	none
O=C(COC(=O)Cc1ccc(F)cc1)NC(=O)c1ccccc1	none
CCCCCCSc1cc(-c2nc3cnccn3c2NCCCC)ccc1OC	SW480 rereplic inconclusive, MCF10A rerep 15µM
CCOC(=O)C1=C(C)Nc2sc(C(=O)c3ccc(OC)cc3)c(N)c2C1c1ccc(C(=O)OC)cc1 (stereo not given)	SW480 rereplic 13µM, MCF10A rerep 12µM
CN(C)c1nc(N)nc(CSc2nnnn2C)n1	KB-V1 MDR tox inconclusive
c1cnc2c(SCc3ccc(-c4nnco4)cc3)cccc2c1	SW480 rereplic inconclusive, KB-V1 MDR tox 14.6µM
Cc1ccc2nc3c(cc(C(N)=S)c(=N)n3CCCOC(C)C)c(=O)n2c1	HT1080 IDH1KD tx 11.2µM, KB-V1 MDR tox inconclusive, KB-3-1 cytotox inconclusive, HT1080NT lethal inconclusive, MCF10A rerep inconclusive
Cc1ccc(CNCCCn2cnc(C(=O)Nc3ccc(C)c(C)c3)n2)o1	none
CCOC(=O)N1CCN(c2ncnc3c2oc2nc(C(C)C)c4c(c23)CCC4)CC1	KB-V1 MDR tox inconclusive
CC(C)(C)c1ccc(CC(=O)N2CCC2(C)C(=O)Nc2cccc3ccccc23)cc1 (stereo not given)	HT1080 IDH1KD tx inconclusive, HT1080NT lethal inconclusive (no result: SW480 rereplic, MCF10A rerep)
CCN(c1ccccc1)S(=O)(=O)c1cc(C(=O)Nc2cccc(Cl)c2)ccc1F	HT1080 IDH1KD tx inconclusive, SW480 rereplic inconclusive, KB-V1 MDR tox 21µM, KB-3-1 cytotox inconclusive, HT1080NT lethal inconclusive, MCF10A rerep inconclusive
Cc1ccc(C(=O)CSc2nnc(-c3snnc3C)n2C2CC2)cc1	MCF10A rerep inconclusive
COc1ccc2c(c1OC)c(=O)n1c3ccc(OC(C)C(=O)NCCCN4CCOCC4)cc3c3ccnc2c31 (stereo not given)	SW480 rereplic 18µM, MCF10A rerep 5.8µM
Cn1c(=O)n(CCc2ccccc2)c(=O)c2c1nc1n2CCCN1Cc1ccccc1	KB-V1 MDR tox 21µM, MCF10A rerep inconclusive
CCCSc1nnc(NC(=O)Nc2ccc(C)cc2)s1	none
Cc1ccc(C)c(N2CCN(C(=O)C3CCCN(S(=O)(=O)c4c(C)noc4C)C3)CC2)c1 (stereo not given)	KB-3-1 cytotox inconclusive
CCOC(=O)CSc1cccc2cccnc12	HT1080 IDH1KD tx inconclusive, SW480 rereplic 6.51µM, KB-V1 MDR tox 23.1µM, KB-3-1 cytotox inconclusive
CCn1c2ccccc2c2cc(Nc3cc(C)nc4ncnn34)ccc21	HT1080 IDH1KD tx 1.03µM, SW480 rereplic inconclusive, KB-V1 MDR tox inconclusive, KB-3-1 cytotox 0.231µM, HT1080NT lethal 0.581µM, MCF10A rerep inconclusive
COC(=O)C1=C(N)N(c2ccccc2F)C2=C(C(=O)CC(C)(C)C2)C1c1ccc(OC)c(OC)c1 (stereo not given)	SW480 rereplic inconclusive, KB-V1 MDR tox 4.6µM, KB-3-1 cytotox inconclusive
Cc1ccc(C)n1-c1cccc(NC(=O)c2ccccc2)c1	SW480 rereplic inconclusive, KB-V1 MDR tox 23.1µM, MCF10A rerep inconclusive

Screening data: PubChem, National Center for Advancing Translational Sciences (NCATS)
